About 4,900 (1.5%) of roughly 330,000 compounds were called active. The sample holds actives, similar compounds and a random draw of the others, so the mix is not that of the screen.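 The calls were made as follows: active = inhibition above the mean inhibition across the screen plus 3 SD (cut at about 25% in these data); inactive = the rest.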

For this assay, the target named is Platelet-activating factor acetylhydrolase (Homo sapiens) (UniProt Q13093). The assay can be described thus: inhibition of plasma PAF acetylhydrolase – biochemical, fluorescence polarization, human, primary screen (AID 463082).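 Also: inhibitors block binding of the rhodamine activity-based probe so polarization drops; 0% = enzyme with DMSO and 100% = wells lacking pPAFAH.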 Particulars: recombinant pPAFAH, FP-rhodamine probe fluorescence polarization; at 3.39 µM; active compounds read high. A general note: Polarisation of emitted light reports the rotation of a fluorescent probe.
Chain of Platelet-activating factor acetylhydrolase (Homo sapiens) (Q13093 whole entry, looked up): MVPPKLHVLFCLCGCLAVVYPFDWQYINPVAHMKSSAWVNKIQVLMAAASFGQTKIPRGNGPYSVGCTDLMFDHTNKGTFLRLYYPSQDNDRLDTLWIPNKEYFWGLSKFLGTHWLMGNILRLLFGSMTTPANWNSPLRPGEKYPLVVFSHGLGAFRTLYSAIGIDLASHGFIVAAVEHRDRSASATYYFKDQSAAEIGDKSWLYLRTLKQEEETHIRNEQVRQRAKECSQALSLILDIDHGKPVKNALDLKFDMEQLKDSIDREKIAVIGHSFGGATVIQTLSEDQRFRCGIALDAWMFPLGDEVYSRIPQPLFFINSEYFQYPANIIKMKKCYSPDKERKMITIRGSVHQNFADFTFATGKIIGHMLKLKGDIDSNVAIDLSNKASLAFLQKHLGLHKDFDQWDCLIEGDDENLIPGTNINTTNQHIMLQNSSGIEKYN
Consider `Cc1nn(C(C)CC(=O)O)c(C)c1C` (centres undefined), for which the inhibition (as a rule, the change of the read-out against control, counted positive when it falls) was 1.08% (inactive).
The value for `Cc1c(C)c2ccc(OCC(=O)N3CCC(C(=O)O)CC3)c(C)c2oc1=O` was -1.32% (inactive); that for `CCn1nc(C)c(NC(=O)/C=C/c2ccc(OC)c(COc3ccc(Br)cc3)c2)c1C` was 7.11% (inactive); that for `CCCCN1C(=O)/C(=C/C=C2/C=Cc3ccccc3N2CC)SC1=S` was -3.21% (inactive).
The value for `O=C(NOCc1ccccc1)c1cccc([N+](=O)[O-])c1` was 7.75% (inactive); that for `C=CCn1c(=S)[nH]c2scc(-c3ccco3)c2c1=O` was 42.6% (active).
Under `CCOC(=O)c1sc(NC(=O)COc2ncnc3ccccc23)c(C(=O)OCC)c1C` stands 0.72% (inactive).
As to `COc1ccccc1-n1cn[nH]c1=S`, the inhibition was 6.13% (inactive).
For `COc1ccccc1OCCNC(=O)C(CCSC)NC(=O)COc1ccccc1` (centres undefined), the inhibition was 1.04% (inactive).
The value for `COC(=O)c1ccc(C(NC(=O)OCc2ccccc2)/C(C)=C/[C@@H](C)C(=O)NCc2ccc(OC)c(OC)c2)cc1` (some centres undefined) was 40.4% (active).
Under `Cc1nc2ccccc2c(=O)n1-c1ccc(F)c(NC(=O)c2cccs2)c1` stands -0.28% (inactive); under `Cc1ccc(-c2cc(C(=O)NCc3cn(C)nc3C)c3cc(Br)ccc3n2)cc1`, 2.72% (inactive).
Under `CCc1cccc(C)c1NC(=O)CSc1nnc(-c2ccco2)n1N` stands -2.12% (inactive).
In the case of `Cc1ccc(C(=O)CN2C(=O)NC3(CCc4ccccc43)C2=O)c(C)c1` (centres undefined), the inhibition is -8.87% (inactive).
With `COc1ccc(OC)c(-n2c(-c3ccn[nH]3)n[nH]c2=S)c1`, the inhibition was -4.65% (inactive).
Under `Cc1ccc(O/C=C2\OC(=O)c3ccccc32)cc1` stands -0.55% (inactive); under `Cc1cc(C(=O)CSc2nc(N)cc(=O)[nH]2)c(C)n1-c1cccc(F)c1`, 56.4% (active); under `COc1ccc(S(=O)(=O)Nc2cccc3c2O[C@H](CN(C)S(=O)(=O)c2ccc(OC)cc2)[C@@H](C)CN([C@H](C)CO)C3=O)cc1`, 3.76% (inactive).
Under `O=C(Nc1cccc(F)c1)c1cc(-c2ccco2)nc2ccccc12` stands 16% (inactive).
Under `Cc1ccc2nc(SCC(=O)Nc3cccc4ccccc34)nc(=O)n2c1` stands 3.47% (inactive); under `Cc1cccc(-c2nc(Nc3ccc(O)cc3)c3ccccc3n2)c1`, 26.7% (active); under `CC(=O)Nc1cccc(OCC(=O)/C=C2\N(C)c3ccccc3C2(C)C)c1`, 1.61% (inactive).
With `Cc1ccc(NS(=O)(=O)c2ccc(N/N=C/c3ccccc3OCC(=O)O)c([N+](=O)[O-])c2)c(C)c1`, the inhibition was 88.4% (active).
With `Cc1ccc(S(=O)(=O)N2CCN(C(=O)COC(=O)c3c(C)cc(C)cc3C)CC2)c(C)c1`, the inhibition was 0.75% (inactive).
The value for `COc1ccc(-c2n[nH]c(C)c2-c2ccccc2OC)c(O)c1` was 4.94% (inactive).
Under `CCOC(=O)CNC(=O)CSc1ncccc1-c1nc2ccccc2[nH]1` stands 3.09% (inactive); under `O=C(Nc1ccc(OC(F)(F)F)cc1)c1ccc2c(c1)no[n+]2[O-]`, 25.4% (active).
The value for `C#CCOCCOCCOCCNc1nc(N2CCN(C(=O)C(Cc3ccc(O)cc3)n3cc(C(N)CC(C)C)nn3)CC2)nc(N2CCN(C(=O)C(Cc3ccc(O)cc3)n3cc(C(N)C(C)CC)nn3)CC2)n1` (centres undefined) was 0.55% (inactive).
In the case of `COc1nc(Oc2ccc(=O)n(C)n2)nc(N(C)C)n1`, the inhibition is 1.86% (inactive).
Under `Cc1ccc(CSc2nsc(C)c2C#N)cc1` stands 8.61% (inactive); under `CC(C)C1N=C2c3ccccc3N=C(SCC(=O)c3ccc(O)c(O)c3)N2C1=O` (centres undefined), 55.4% (active); under `CCOC(=O)NNc1cc(C(F)(F)F)ccn1`, 3.11% (inactive).
Under `Cc1ccc(-c2ccnc3[nH]n(-c4ccccc4)c(=O)c23)cc1` stands 2.79% (inactive); under `Cc1ccc(S(=O)(=O)N2CCN(CC(=O)N/N=C/c3cc([N+](=O)[O-])ccc3Cl)CC2)cc1`, 3.66% (inactive).
On to `CC(=O)Nc1ccc(S(=O)(=O)Nc2ccc(-c3ccc4nnc(C)n4n3)cc2)cc1`, for which the inhibition is 3.56% (inactive).
`O=C(/C=C/c1cccs1)c1cc(Cl)ccc1OC(=O)N1CCOCC1`: the inhibition was 42.8% (active).
For the compound `O=C(CNC(=O)c1ccccc1Br)NCCSc1ccc(Br)cc1`, the inhibition was 6.87% (inactive).
Consider `Cc1ccccc1NC(=O)CCNS(=O)(=O)c1ccc2[nH]c(=O)oc2c1`, for which the inhibition was 0.18% (inactive).
The value for `Cc1ccc(S(=O)(=O)NC2CCCCCC2)cc1` was 9.54% (inactive); that for `COc1ccc(N2CC(NS(=O)(=O)c3ccc4ccccc4c3)CC2=O)cc1` (centres undefined) was 4.81% (inactive); that for `Cc1cc(NC(=O)CSC2=NS(=O)(=O)c3cc(Cl)ccc3N2)no1` was -4.37% (inactive).
The value for `Oc1cccc(/C=N/Nc2ccc(Cl)nn2)c1O` was 54.6% (active); that for `CC(=O)N1c2ccc(S(=O)(=O)NCCC(=O)N(C)C3CCCCC3)cc2CC1C` (centres undefined) was 1.62% (inactive); that for `CC(=O)Nc1ccc(S(=O)(=O)NC(C)C(=O)OCC(=O)NC2CCCC2)cc1` (centres undefined) was -1.59% (inactive).
For `Cc1ccc(NC(=O)CN2CCCCC2)c2c1CC(C)(C)O2`, the inhibition is 1.85% (inactive).
Turning to `COCCN1C(=O)C(=O)/C(=C(/O)c2ccc(S(=O)(=O)N3CCOCC3)cc2)C1c1ccc(OC)c(OC)c1` (centres undefined), the inhibition is 0.25% (inactive).
Under `Cc1cc(C)c(C2C3=C(Nc4c2c(C)nn4-c2ccccn2)c2ccccc2C3=O)c(C)c1` (centres undefined) stands -8.35% (inactive); under `Cc1ccc(N2NC(=O)/C(=C/C=C/c3ccco3)C2=O)cc1C`, 21.3% (inactive).
Under `CCc1cccc(C)c1NS(=O)(=O)c1c(C)nc2sccn2c1=O` stands 1.67% (inactive).
Under `Cc1cc(C)c2c(Cn3ccnc3)cc(=O)oc2c1` stands -1.95% (inactive).
For the compound `CC(=O)Nc1ccc(NC(=O)C2CCCN(S(=O)(=O)c3ccc(Cl)cc3)C2)cc1` (centres undefined), the inhibition is 0.93% (inactive).
As to `O=C(Nc1ccc(Br)cc1)c1cc(S(=O)(=O)Nc2ccccn2)ccc1Cl`, the inhibition was 4.67% (inactive).
The value for `NC(=O)c1c(NC(=O)CSc2nnc(-c3ccco3)n2N)sc2c1CCCC2` was 24.9% (active); that for `CC(C)N(C(=O)CSc1nnc(NC2CC2)s1)c1ccccc1` was -0.35% (inactive).
The value for `COc1ccc(OC)c(-c2csc(NC(=O)COC(=O)C3CC3)n2)c1` was 5.42% (inactive); that for `O=C(COC(=O)CNS(=O)(=O)c1ccc(F)c(F)c1F)NC1CCCC1` was 29.2% (active); that for `Cc1ccc(C2SCC(=O)N2c2ccccc2)cc1` (centres undefined) was 2.44% (inactive).
As for `C=C(C)COc1ccc(-c2n[nH]c(C)c2-c2ccccc2)c(O)c1`, the inhibition was 13.4% (inactive).
The value for `O=C(NC1CCCC1)c1cc(-c2ccccc2)on1` was 8.25% (inactive); that for `C/C(=N\NC(=O)COc1ccc(C)cc1[N+](=O)[O-])c1ccc2c(c1)OCCO2` was 4.11% (inactive); that for `COc1ccc(C2C(C#N)=C(N)Oc3cc(N)ccc32)cc1OC` (centres undefined) was 26% (active).
Under `O=C(N=C1SC2CS(=O)(=O)CC2N1c1ccccc1)c1ccccc1` (centres undefined) stands -2.21% (inactive); under `COc1ccc(NC(C)=O)cc1NC(=O)CN1CCN(C2c3ccccc3-c3ccccc32)CC1`, 7.04% (inactive); under `CN(CC(=O)NCC(c1ccccc1)N1CCCC1)S(=O)(=O)c1ccc(Cl)cc1` (centres undefined), -2.68% (inactive).
The value for `CC(C)Oc1c(Br)cc(Br)cc1/C=N/NC(N)=S` was 1.45% (inactive).
In the case of `NC(=O)c1ccsc1NC(=O)c1ccco1`, the inhibition is 3.89% (inactive).
Under `COc1ccc(CNC(=O)/C(C#N)=C/c2cccc(OC)c2OC)cc1` stands -1.57% (inactive); under `Cc1ccc(C)c(NC(=O)CCC(=O)NNC(=O)c2cccs2)c1`, 4.49% (inactive); under `NNC(=O)c1oc2nc(-c3ccccc3)cc(-c3ccco3)c2c1N`, 37.4% (active).
On to `OC(CNCC1CCCO1)Cn1c2ccc(Br)cc2c2cc(Br)ccc21` (centres undefined), for which the inhibition was 60% (active).
The value for `COc1ccc2sc(-c3ccc(N(C)C)cc3)c(C#CCO)c2c1` was 17.2% (inactive); that for `Cc1nc(CNS(=O)(=O)c2cc([N+](=O)[O-])ccc2C)cs1` was 1.89% (inactive); that for `CCC(C)N(C(=O)Cn1nc(C)c([N+](=O)[O-])c1C)C1CCS(=O)(=O)C1` (centres undefined) was -1.29% (inactive).
The value for `O=C(Cn1cc(C(F)(F)F)ccc1=O)Nc1ccc2c(c1)OCCO2` was 0.39% (inactive); that for `COCC(C)NC(=O)c1ccc(-n2nc(C(F)(F)F)cc2-c2cccs2)cc1` (centres undefined) was 35.9% (active).
Under `Cc1cc(=O)n2nc(N3CCCC(C(=O)NCc4cccc(Cl)c4)C3)sc2n1` (centres undefined) stands 1.7% (inactive); under `CCOc1ccc(NS(=O)(=O)c2ccc(C(=O)NCC(c3ccccc3OC)N3CCCC3)cc2)cc1` (centres undefined), 51.8% (active); under `O=S(=O)(c1ccc(NC(=S)NN=C(C2CC2)C2CC2)cc1)N1CCOCC1`, 15% (inactive).
For the compound `CCN(Cc1ccccc1)C(=O)Cc1ccc(OC)c(S(=O)(=O)N2CCOCC2)c1`, the inhibition was -1.51% (inactive).
Regarding `Cn1nc([N+](=O)[O-])nc1Sc1ccc(C(C)(C)C)cc1`, the inhibition was 8.17% (inactive).
Under `Cc1cc(S(=O)(=O)Nc2ccc(C(=O)NCC(c3ccco3)N3CCCC3)cc2)ccc1F` (centres undefined) stands -0.43% (inactive).
Under `C/C(=N/N1CCN(Cc2cccc3ccccc23)CC1)c1cccnc1` stands -3.57% (inactive); under `CCOc1ccc(N2CC(C(=O)NCCN3C(=O)S/C(=C\c4cccnc4)C3=O)CC2=O)cc1` (centres undefined), 8.89% (inactive); under `Nc1cccc(S(=O)(=O)Nc2ccc(SC(F)F)cc2)c1`, 26.6% (active).
Under `COC(=O)c1sc(N2CCN(Cc3ccccc3)CC2)nc1N` stands 5.95% (inactive); under `COc1cccc(CNC(C)C(=O)Nc2ccc(S(=O)(=O)N3CCCC3)cc2)c1` (centres undefined), -5.3% (inactive); under `Cn1c(=O)c(C(=O)Nc2ncccn2)c(O)c2ccccc21`, 1.18% (inactive).
For `N#CC1(NC(=O)COC(=O)Cc2n[nH]c(=O)c3ccccc23)CCCCC1`, the inhibition was 0.43% (inactive).
The value for `O=C(Nc1ccc(C(F)(F)F)cc1)c1cccc(-n2cnnn2)c1` was -6.56% (inactive).

Values taken from PubChem BioAssay AID463082 (The Scripps Research Institute Molecular Screening Center, 2010).
